Bioassay records as filed in PubChem.
RGS4-Gao reg – human RGS4-Galphao interaction regulation; Multiplexed bead flow cytometry, RGS4-Galphao binding; actives lie on both sides; binding response (% of control), % at 10 µM; 220,000 tested, 0.33% active; AID 1415; in the data active = binding response below about 49% or above about 150%; inactive = in between;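 also: fluorescent Galphao activated with aluminum fluoride binding bead-coupled RGS4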
Target sequence (P09471 whole entry, looked up): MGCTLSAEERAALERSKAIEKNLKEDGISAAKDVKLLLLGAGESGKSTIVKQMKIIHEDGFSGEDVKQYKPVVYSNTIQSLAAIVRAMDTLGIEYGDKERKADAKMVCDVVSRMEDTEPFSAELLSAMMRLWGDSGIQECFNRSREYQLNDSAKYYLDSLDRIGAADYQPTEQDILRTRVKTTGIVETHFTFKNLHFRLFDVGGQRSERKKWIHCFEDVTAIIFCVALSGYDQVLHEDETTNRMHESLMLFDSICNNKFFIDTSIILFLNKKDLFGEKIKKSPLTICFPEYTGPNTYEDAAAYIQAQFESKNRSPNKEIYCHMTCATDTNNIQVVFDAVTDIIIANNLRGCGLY
Avidin bead fluor – compound fluoresces at 488/530 nm on avidin beads. 220,000 tested, 0.38% active. compound fluorescence 488/530 nm, flow cytometry; hits give high values. fluorescence (KMESF) at 10 µM. AID 1775; in the data active = fluorescence above about 47
RGS7-Gao reg – modulates binding of RGS7 to human Galphao. Multiplexed bead flow cytometry; actives lie on both sides. binding response (% of control), % at 10 µM. P09471. 220,000 tested, 0.35% active; in the data active = binding response below about 49% or above about 150%; inconclusive = no clear call, values can overlap the other calls; inactive = in between;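 also: fluorescent Galphao held in activated GDP-AlF4 state binding bead-coupled RGS7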
RGS16-Gao – RGS16-Galphao interaction regulator (human); 220,000 tested, 0.38% active; binding response (% of control), % at 10 µM; O15492+P09471; bead-based flow cytometry RGS16-Galphao binding, fluorescence; actives lie on both sides;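 also: Galphao activated by GDP with aluminum fluoride before binding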
GSH bead fluor – GSH bead compound fluorescence profile; GSH beads flow cytometry, compound fluorescence 488/530 nm; hits give high values; fluorescence (KMESF) at 10 µM; 190,000 tested, 0.25% active; AID 1776; in the data active = fluorescence above about 89;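 also: glutathione beads carrying GST-tagged Bcl family fusion proteins plus one bare bead set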
RGS8-Gao reg – modulates binding of RGS8 to human Galphao | 220,000 tested, 0.34% active | response (percent of control binding), % at 10 µM | multiplexed bead flow cytometry; actives lie on both sides | AID 1423; in the data active = response below about 60% or above about 140%; inactive = in between;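 also: Galphao activated as the GDP aluminium fluoride complex binding bead-coupled RGS8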
RGS-Gao – modulates binding between human RGS4 and Galphao | shares compounds with RGS16-Gao | multiplexed bead flow cytometry, RGS–Galpha-o binding | RGS4–Galpha-o binding response, % at 10 µM | 1,600 tested, 99% active | AID 1504;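 also: fluorescently labeled Galpha-o bound to GDP with aluminium fluoride binding biotinylated RGS beads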
Biotin-avidin – interferes with biotinylated probe binding to avidin beads. streptavidin beads, fluorescein-biotin binding, flow cytometry. 1,700 tested, under 10 active. shares compounds with RGS16-Gao. AID 1783. inhibition, % at 10 µM;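 active = inhibition above 50%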;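 also: median green fluorescence of gated singlet beads compared with DMSO control wells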
RGS8-Gao confirm – RGS8-Galphao interaction regulation, single point confirmation; 1,700 tested, 3% active; shares compounds with RGS16-Gao; binding response (% of control), % at 10 µM; bead-based flow cytometry RGS8-Galphao binding, fluorescence; actives lie on both sides; AID 1836; in the data active = binding response below about 72% or above about 130%; inactive = in between;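 also: Galphao activated as GDP AlF4 complex before binding bead RGS8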
RGS7-Gao single – RGS7-Galphao interaction regulation, single point confirmation; AID 1837; bead-based flow cytometry RGS7-Galphao binding; actives lie on both sides; response (percent of control binding), % at 10 µM; shares compounds with RGS16-Gao; 1,700 tested, 7.8% active; in the data active = response below about 75% or above about 130%; inactive = in between;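 also: fluorescent Galphao activated with GDP and aluminum fluoride binding bead-coupled RGS7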
RGS16-Gao conf – RGS16-Galphao interaction regulation, single point confirmation | bead-based flow cytometry, RGS16-Galphao binding; actives lie on both sides | 1,700 tested, 4% active | response (% of control binding), % at 10 µM | shares compounds with RGS16-Gao; in the data active = response below about 74% or above about 130%; inactive = in between;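 also: Galphao activated as the GDP aluminium fluoride complex binding bead-coupled RGS16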
RGS4-Gao single – RGS4-Galphao interaction regulation, single point confirmation; RGS4-Galphao binding, multiplexed bead flow cytometry; actives lie on both sides; 1,700 tested, 4% active; binding response (% of control), % at 10 µM; shares compounds with RGS16-Gao; in the data active = binding response below about 74% or above about 130%; inactive = in between
RGS19-Gao single – confirmation of regulators of human RGS19-Galphao interaction | 1,700 tested, 5% active | shares compounds with RGS16-Gao | response (percent of control binding), % at 10 µM | bead-based flow cytometry RGS19-Galphao binding; actives lie on both sides; in the data active = response below about 50% or above about 160%; inactive = in between
Target sequence (P09471 whole entry, looked up): as above
Target sequence (P49795 whole entry, looked up): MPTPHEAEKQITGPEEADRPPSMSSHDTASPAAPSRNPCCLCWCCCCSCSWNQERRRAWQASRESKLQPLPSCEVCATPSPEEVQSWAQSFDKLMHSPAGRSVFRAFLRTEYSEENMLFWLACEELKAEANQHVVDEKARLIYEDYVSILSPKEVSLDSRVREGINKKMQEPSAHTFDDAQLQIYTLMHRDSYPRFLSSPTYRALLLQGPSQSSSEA
Each line names hits and unclear results; the compound was inactive in the other large screens (follow-up assays come after a bar, where shown); [ ] = dose if it differs, or a comment. In the library only some 1.2% were active in any assay of this set; here they are far more common. Unless noted, no rule for the calls is given here.

CN(Cc1cn(C)nc1-c1ccccc1F)CC1CCN(Cc2ccccc2)CC1	RGS7-Gao reg inconclusive (no result: GSH bead fluor)
CCOC(=O)c1ccc(NC2OC(=O)c3ccccc32)cc1 (stereo not given)	none (no result: RGS4-Gao reg, Avidin bead fluor, RGS7-Gao reg, RGS16-Gao, RGS8-Gao reg) | Biotin-avidin inactive | RGS8-Gao confirm inactive | RGS7-Gao single inactive | RGS16-Gao conf inactive | RGS4-Gao single inactive | RGS19-Gao single inactive
OC(CN1CCOCC1)c1ccc(F)cc1 (stereo not given)	RGS7-Gao reg inconclusive
COc1ccc(CN2CCN(c3cccc(C)c3C)CC2)cc1OC	none
CCNC(=O)c1c(NC(=O)C2COc3ccccc3O2)sc2c1CCCC2 (stereo not given)	RGS4-Gao reg 170[activator], RGS7-Gao reg 155[activator], RGS8-Gao reg 185[activator] | Biotin-avidin inactive | RGS8-Gao confirm inactive | RGS7-Gao single inactive | RGS16-Gao conf inactive | RGS4-Gao single inactive | RGS19-Gao single inactive
Fc1ccc(-c2csc(N3CCOCC3)n2)cc1	RGS7-Gao reg inconclusive (no result: GSH bead fluor)
COCCCNC(=O)c1c(NC(=O)C2COc3ccccc3O2)sc2c1CCCC2 (stereo not given)	none
COC(=O)c1nc2n(n1)C(c1ccc(OC)c(OC)c1)C(C(=O)OC1CCCCC1)=C(C)N2 (stereo not given)	RGS16-Gao -38 | RGS-Gao 82 | Biotin-avidin inactive | RGS8-Gao confirm inactive | RGS7-Gao single inactive | RGS16-Gao conf inactive | RGS4-Gao single inactive | RGS19-Gao single inactive
CC(C)NC(=O)c1ccc(C2SCC(=O)N2Cc2ccccc2)cc1 (stereo not given)	RGS4-Gao reg 266.7[activator], Avidin bead fluor 185, RGS7-Gao reg 254.3[activator], RGS16-Gao 346.4[activator] | Biotin-avidin inactive | RGS8-Gao confirm inactive | RGS7-Gao single 75.3 | RGS16-Gao conf inactive | RGS4-Gao single inactive | RGS19-Gao single inactive
O=C(C1CCCN(Cc2ccncc2)C1)N1CCc2ccccc2C1 (stereo not given)	none
COc1cc(OC)c(/C=N/NC(=O)COc2cccc3cccnc23)c(OC)c1	RGS7-Gao reg inconclusive (no result: GSH bead fluor)
COc1ccc(-c2ocnc2C(=O)Nc2ccccc2N2CCCCC2)cc1	Avidin bead fluor 221, RGS7-Gao reg 230[activator] | RGS-Gao 128
O=C(COC(=O)c1ccncc1)NCc1ccccc1	none
CC(=O)Oc1ccccc1N1C(=O)c2ccc(C(=O)O)cc2C1=O	none
CCN(CC)CCNc1ccc2nnc(CCNS(=O)(=O)c3ccc(C)cc3)n2n1	RGS4-Gao reg 20, RGS7-Gao reg 16, RGS16-Gao 11, RGS8-Gao reg 15 | Biotin-avidin inactive | RGS8-Gao confirm inactive | RGS7-Gao single 67 | RGS16-Gao conf inactive | RGS4-Gao single inactive | RGS19-Gao single inactive
NC(=O)CC(NC(=O)Cc1ccc(Br)cc1)c1ccc(NCc2ccccn2)c([N+](=O)[O-])c1 (stereo not given)	RGS7-Gao reg inconclusive (no result: GSH bead fluor)
COCCNC(=O)CN(C(=O)Cn1nnc2ccccc21)c1cc(C)cc(C)c1	Avidin bead fluor 60, RGS7-Gao reg 167.4[activator] | RGS-Gao 110.2 | Biotin-avidin inactive | RGS8-Gao confirm inactive | RGS7-Gao single inactive | RGS16-Gao conf inactive | RGS4-Gao single inactive | RGS19-Gao single inactive
CC(=O)c1ccc(-n2c(SCC(=O)c3c[nH]c4ccccc34)nc3ccccc3c2=O)cc1	RGS4-Gao reg 179[activator], Avidin bead fluor 2389, RGS7-Gao reg 184[activator] | Biotin-avidin inactive | RGS8-Gao confirm inactive | RGS7-Gao single inactive | RGS16-Gao conf inactive | RGS4-Gao single inactive | RGS19-Gao single inactive
CN(c1ccccc1)S(=O)(=O)c1cccc(C(=O)Nc2ccc3c(c2)CCC3)c1	RGS16-Gao 18 | RGS-Gao 102 | Biotin-avidin inactive | RGS8-Gao confirm inactive | RGS7-Gao single inactive | RGS16-Gao conf inactive | RGS4-Gao single inactive | RGS19-Gao single inactive
O=C(Cn1c2ccccc2c(=O)c2ccccc21)N/N=C/c1cc([N+](=O)[O-])ccc1N1CCCCCC1	none (no result: RGS4-Gao reg, Avidin bead fluor, RGS7-Gao reg, RGS16-Gao, RGS8-Gao reg) | Biotin-avidin inactive | RGS8-Gao confirm inactive | RGS7-Gao single 134.7[activator] | RGS16-Gao conf 139.5[activator] | RGS4-Gao single 129.1[activator] | RGS19-Gao single 384.1[activator]
CC(=O)OCCCNc1cc(Sc2nc3ccccc3s2)c2nonc2c1[N+](=O)[O-]	RGS16-Gao 8.5, RGS8-Gao reg 50.8 | RGS-Gao 82.5 | Biotin-avidin inactive | RGS8-Gao confirm inactive | RGS7-Gao single inactive | RGS16-Gao conf inactive | RGS4-Gao single inactive | RGS19-Gao single 26.2
COc1ccc(NC(=O)/C(N=Nc2cc(S(=O)(=O)Nc3ccc(OC)cc3)ccc2OC)=C(\C)O)cc1	RGS7-Gao reg inconclusive
COC(=O)c1[nH]c2ccccc2c1NC(=O)CN1CCCCCC1	none
O=c1[nH]c(=O)n(Cc2ccccc2)c2c1C(C(F)(F)F)(C(F)(F)F)N=C(c1ccco1)N2	RGS4-Gao reg 49, RGS7-Gao reg 45, RGS8-Gao reg 56 | Biotin-avidin inactive | RGS8-Gao confirm inactive | RGS7-Gao single inactive | RGS16-Gao conf inactive | RGS4-Gao single inactive | RGS19-Gao single inactive
CN(CC(=O)Nc1ccc(S(N)(=O)=O)cc1)Cc1ccccc1F	none
Cc1ccc(C(=O)Nc2ccccc2C(=O)NCc2ccccc2)cc1	none
Cc1cccc(C(=O)NCC(=O)OCC(=O)N2CCc3ccccc32)c1	RGS7-Gao reg inconclusive
CCCn1c(N)nc2ccccc21	RGS8-Gao reg 144[activator] | RGS-Gao 115 | Biotin-avidin inactive | RGS8-Gao confirm inactive | RGS7-Gao single inactive | RGS16-Gao conf inactive | RGS4-Gao single inactive | RGS19-Gao single inactive
CCC1CCCCN1CCNC(=O)CCS(=O)(=O)c1ccc(Br)cc1 (stereo not given)	none
C#CCOC(=O)C(NC(=O)c1ccccc1)=C(C)C	RGS16-Gao -38 | RGS-Gao 78 | Biotin-avidin inactive | RGS8-Gao confirm inactive | RGS7-Gao single inactive | RGS16-Gao conf inactive | RGS4-Gao single inactive | RGS19-Gao single inactive
CCCCn1c(/N=C/c2ccc(N(C)C)cc2)nc2ccccc21	none
